# Source: PubChem (National Center for Advancing Translational Sciences (NCATS))
# IL1B secr inh = blocks inflammasome-driven IL-1 beta release; THP-1 LPS/ATP IL-1B secretion, AlphaLISA, 16 h; active compounds read low; activity change, % at 57.5 µM; 360,000 compounds, 4.7% hits; in the data active = activity change below about -50%; inconclusive = mostly about -30% to -49%
#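 THP-1 cells pretreated 1 hr with compounds (up to 57.5 uM final), then stimulated with LPS (250 ng/mL final) plus ATP (1.25 mM final); secreted IL-1B measured by AlphaLISA after 16 hr, decreased signal indicating inhibition.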
# HT1080 IDH1KD tx = toxicity to HT-1080 IDH1 knockdown cells (counter line); HT-1080 IDH1 knockdown viability, ATP luminescence, 48 h; Potency, µM (highest dose often 46.1 µM), hits mostly cytotoxic; 360,000 compounds, 2% hits
#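 After a 2 h attachment period, IDH1KD HT-1080 cells took pin-transferred compound for 48 h at 37 °C; ATP-based luminescence after 10 min room-temperature reagent incubation reported viability.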
# HT1080NT lethal = kills 2HG-producing HT-1080-NT fibrosarcoma cells; 360,000 compounds, 1.6% hits; Potency, µM (series often up to 46.1 µM), most hits filed as cytotoxic; HT-1080-NT fibrosarcoma viability, CellTiter-Glo ATP luminescence, 48 h;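 note: NT is the 2HG producing partner of a matched IDH1 knockdown line; nearly all actives have a fitted effect of over 55% in size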
#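 Toxicity toward the 2HG-producing NT line was scored as %Activity, normalised to DMSO and no-cell wells, from CellTiter-Glo luminescence after 48 hours' treatment.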
# DT40 TDP1 no CPT = qHTS for Inhibitors of human tyrosyl-DNA phosphodiesterase 1 (TDP1): qHTS in cells in absence of CPT; Potency, µM (doses to about 46.2 µM), actives largely listed as inhibitors; 420,000 compounds, 15% hits; DT40 Tdp1-/- hTDP1 cells, no CPT, ATP luminescence, 48 h; note: nearly all actives have a fitted effect of over 55% in size
#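 Growth of hTDP1-complemented DT40 Tdp1-knockout cells is measured by ATP luminescence after at least 48 hr compound exposure at 37 °C, with DMSO substituting for the 20 nM CPT used in the parallel screen.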
# TDP1 cell CPT = growth inhibition of DT40 Tdp1-/-;hTDP1 cells with camptothecin (screen for TDP1 inhibitors); chicken DT40 Tdp1-/-;hTDP1 cells + 20 nM CPT, ATP luminescence, 48 h; Potency, µM (top dose mostly 46.2 µM), most hits filed as inhibitors; 420,000 compounds, 12% hits; note: nearly all actives have a fitted effect of over 55% in size
#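 Chicken DT40 Tdp1-/- cells stably complemented with human TDP1 were seeded at 400 cells/well in medium containing 20 nM camptothecin, exposed to pin-transferred compounds, and grown at 37 °C for at least 48 hr. Viability was read as ATP luminescence.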
# ALOX12 inh = inhibitors of human 12S-lipoxygenase ALOX12; purified 12hLO, xylenol orange hydroperoxide absorbance; Potency, µM (doses to about 108 µM), most hits filed as inhibitors; AID 1671190; 580,000 compounds, 1.1% hits; P18054
# Target sequence (P18054 whole entry, looked up): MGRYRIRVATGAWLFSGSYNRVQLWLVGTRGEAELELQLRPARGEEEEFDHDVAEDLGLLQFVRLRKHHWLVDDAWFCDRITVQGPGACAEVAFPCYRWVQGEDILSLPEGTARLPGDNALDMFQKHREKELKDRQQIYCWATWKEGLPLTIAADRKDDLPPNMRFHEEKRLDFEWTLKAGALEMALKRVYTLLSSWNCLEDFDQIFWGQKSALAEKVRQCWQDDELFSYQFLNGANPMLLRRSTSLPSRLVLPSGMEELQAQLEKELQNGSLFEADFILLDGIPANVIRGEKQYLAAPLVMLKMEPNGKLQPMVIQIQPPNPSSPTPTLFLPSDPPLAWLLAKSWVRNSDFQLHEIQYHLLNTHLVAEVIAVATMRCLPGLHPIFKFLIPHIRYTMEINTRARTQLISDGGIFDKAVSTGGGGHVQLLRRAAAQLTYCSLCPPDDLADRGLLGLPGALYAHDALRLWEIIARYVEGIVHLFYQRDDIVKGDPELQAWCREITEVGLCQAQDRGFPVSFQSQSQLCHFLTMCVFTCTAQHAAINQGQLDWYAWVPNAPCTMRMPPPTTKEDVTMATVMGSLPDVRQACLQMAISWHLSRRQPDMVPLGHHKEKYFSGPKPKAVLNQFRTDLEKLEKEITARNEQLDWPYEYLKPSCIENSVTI
#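 Purified human 12hLO at 150 nM in 25 mM Hepes, 0.01% Triton X-100, pH 7.0, preincubated 15 min at room temperature with compound. Reaction started with 40 uM arachidonic acid, 30 min at room temperature. Hydroperoxide measured by Fe-xylenol orange, 573/405 nm absorbance ratio.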
# Hits are given with their value; . = inactive; ? = inconclusive; / = not tested or not shown; [ ] = remark or other dose. Many of the other results were omitted from the sample, so hits are more common in it than they were. Unless noted, calls come from the whole dose curve; as a rule, active = well fitted curve in the direction sought with a large enough effect; inconclusive = small, poorly fitted or top-dose-only effect, or another doubt; inactive = no such curve, though single readings can be large; an effect the other way counts as inactive or inconclusive.
SMILES,IL1B secr inh,HT1080 IDH1KD tx,HT1080NT lethal,DT40 TDP1 no CPT,TDP1 cell CPT,ALOX12 inh
Cc1nc(N2CCN(Cc3nc4ccccc4[nH]3)CC2)c2oc3ccccc3c2n1,?,?,.,18µM,?,.
CC(C)CN(C(=O)COC(=O)CCc1nc2ccccc2s1)c1c(N)n(Cc2ccccc2)c(=O)[nH]c1=O,.,.,.,?,16µM,.
O=C(CNC(=O)c1ccc([N+](=O)[O-])cc1)c1ccccc1,.,.,.,.,.,.
CCOC(=O)c1cnc2ccc(OCC)cc2c1NCc1ccccc1OC,-89,?,21µM,5.2µM,5.2µM,?
COc1cc2c(C#N)c(N3CCCCC3)nc(N)c2c(N)n1,?,?,?,13µM,9.2µM,.
CN(C)C(=O)CCc1ccc2c3c([nH]c2c1)[C@]1(C)[C@@H](C(=O)N2CCCCC2)C[C@H](CC(=O)NCCN2CCOCC2)C(=O)N1CC3,.,.,.,.,.,.
CCOc1cc(S(=O)(=O)NC2CCCCCC2)ccc1F,.,.,.,?,20.6µM,.
CC(C)COP(=O)(OCC(C)C)C(Nc1ccccc1)c1ccc(F)cc1 (centres undefined),?,.,?,?,?,.
COc1ccc(CCNC(=O)c2ccccc2N(C)S(=O)(=O)c2ccccc2)cc1,.,.,.,.,.,.
CC(=O)c1cnn(-c2cc(Oc3ccc(S(=O)(=O)c4ccccc4)cc3)nc(C)n2)c1C,/,/,/,/,/,.
Nc1c(Cl)cc(Cl)cc1C(=O)OCC(=O)N1CCOCC1,.,.,.,.,.,.
COc1ccc(CCNC(=O)c2ccc(CNS(=O)(=O)c3ccc(C(C)(C)C)cc3)cc2)cc1OC,.,.,.,?,?,.
C[C@H](CO)N1C[C@H](C)[C@@H](CN(C)Cc2ccc(Cl)c(Cl)c2)Oc2c(NC(=O)Cc3ccccc3)cccc2C1=O,?,?,.,14.6µM,?,.
COC(=O)C1=C(C)N=c2s/c(=C/c3ccoc3)c(=O)n2C1c1ccccc1 (centres undefined),.,.,.,?,23µM,/
Cc1c(C#N)c(NC(=O)CSc2nnnn2CC2CCCO2)n(C2CCCC2)c1C (centres undefined),/,/,/,/,/,.
CC(C)c1nn2c(=O)cc(COC(=O)c3ccccc3NC(=O)c3cccc(Cl)c3)nc2s1,/,/,/,18.4µM,16.4µM,?
Nc1c(C(=O)CSc2ccccn2)c(=O)[nH]c(=O)n1C1CC1,.,.,.[9.24 µM],.,.,.
FC(F)(F)c1cccc(CNCc2cccc(C(F)(F)F)c2)c1,/,/,/,/,/,.
Cc1ccc(/C=C(/C#N)C(=O)NC2CCCC2)cc1C,/,/,/,/,/,.
O=C1CO[C@H]2CCN(Cc3cccs3)CC[C@@H]2N1c1ccccc1,/,/,/,/,/,.
Oc1ccc(C2C(c3ccccc3)=NN=C(c3ccccc3F)N2O)c(O)c1 (centres undefined),.,.,.,.,.,.
N#Cc1ccc(CSc2nnc(-c3ccccn3)n2-c2ccccc2)cc1,.,.,.,?,?,.
NCCCNC(=O)Cn1c(=O)c2c3c(sc2n(Cc2ccccc2)c1=O)CCCC3,.,.,.,?,21µM,.
COc1ccc2c(CNCCc3cccs3)c(C(=O)O)n(Cc3ccc(F)cc3Cl)c2c1,/,/,/,6.5µM,8.2µM,.
O=C(CCCCl)NC(=S)Nc1cc(C(F)(F)F)ccc1N1CCOCC1,?,.,.,15µM,?,?
SMILES,IL1B secr inh,HT1080 IDH1KD tx,HT1080NT lethal,DT40 TDP1 no CPT,TDP1 cell CPT,ALOX12 inh
N#C/C(=C(/O)CSc1ccccn1)c1nc2ccccc2s1,.,.,.,?,15µM,.
CCOC(=O)C1(Cc2cccc(Cl)c2)CCCN(C(=O)CCSC)C1 (centres undefined),.,.,.,?,?,?
Cc1ccccc1Cn1c(O)c(N=NC(=S)Nc2ccccc2F)c2ccccc21,.,.,.,6.5µM,5.8µM,.
COc1ccc(N/C=C/C(=O)c2ccccc2)cc1,.,.,.,?,.,.
O=C1N=C(N2CCN(c3ccccc3)CC2)S/C1=C\c1ccco1,.,.,.,.,.,.
CCOc1ccc(CN(C)CC(=O)NCc2ccc(F)cc2)cc1,.,.,.,21µM,?,.
CC(C)(C)c1ccc(C(=O)Nc2ccc(Cl)cc2F)cc1,/,/,/,/,/,.
Cc1c(OCc2ccccc2)c(=O)ccn1Cc1ccc(Cl)cc1,.,?,?,16µM,?,.
CN(Cc1cc(=O)n2cc(Cl)ccc2n1)Cc1ccccc1Cl,/,/,/,/,/,.
Cc1ccc2c(c1)Oc1ccc(NC(=O)CCl)cc1C(=O)N2,-100.0,2.91µM,3.66µM,2.31µM,2.59µM,?
COc1cc(OC)c2ccc(=O)oc2c1C(CCN1CCCC1)c1ccc2c(c1)OCO2 (centres undefined),.,.,.,18µM,?,.
COc1ccc(C2c3ccc(O)cc3Oc3ncn4nc(-c5ccccn5)nc4c32)cc1 (centres undefined),.,?,.,.,.,.
COc1ccc(-c2csc(NC(=O)Cc3ccccc3)n2)cc1OC,.,.,.,1.64µM,?,.
C/C(=N\NC(=S)NCCc1ccccc1)c1ccc(Cl)cc1Cl,.,?,?,16µM,?,45µM
COc1ccc(OC)c(C2N=C(N)Nc3nc4ccccc4n32)c1 (centres undefined),/,/,/,.,.,.
Cc1nc(-n2nc(C)c(CCC(C)C)c2C)sc1C(=O)Nc1cccc(Cl)c1C,/,/,/,.,.,.
O=C(c1ccccc1)c1ccc(OCCCN2CCCC2)cc1,.,.,.,.,.,?
Cc1ccc(C(=O)Nc2cccc(C(=O)N(C)C)c2)cc1,/,/,/,/,/,.
COc1ccccc1CNc1ncnc2ccc(-c3cccc(NS(C)(=O)=O)c3)cc12,/,/,/,1.46µM,1.64µM,.
COc1ccc(NC(=O)Nc2ccc(O)c3ccccc23)cc1,.,.,.,13µM,5.8µM,?
COc1ccccc1CNc1nc(-c2ccccc2OC)nc2ccccc12,/,/,/,21µM,18µM,.
COCCOC(=O)c1c(C)oc2ccc(NS(=O)(=O)c3ccc(C(=O)O)cc3)cc12,.,.,.,.,.,.
C#CCN1C(=O)CC[C@@H](S(=O)(=O)c2ccccc2)[C@@H]1c1ccccc1,/,/,/,/,/,.
Cc1cccc(S(=O)(=O)NC2CCCCCCC2)c1,.,.,.,?,20.6µM,.
Cc1ccc(NC(=O)c2cc(-c3ccc(C)o3)nc3ccccc23)cc1,.,?,?,?,?,4.5µM
CCOC(=O)N1CCN(S(=O)(=O)c2ccc(OCC)c(C)c2)CC1,.,.,.,9.2µM,?,.
Cc1cccc(N(C(=O)c2snc(C(N)=O)c2N)C(C(=O)NC2CCCC2)c2ccc(C)o2)c1 (centres undefined),.,.,?,14.6µM,18.4µM,.
